Measurements from PubChem BioAssay AID1347414 (National Center for Advancing Translational Sciences (NCATS), 2020).
Records with an inconclusive call do not appear. Unmarked numbers belong to inactive results. Active and inactive are the calls of the source. Calls follow the shape of the dose curve; as a rule, active = well fitted inhibition curve with a large enough effect; inconclusive = small, poorly fitted or top-dose-only effect; inactive = no such curve, though single readings can be large or run the other way. Numbered stars: 1 amine (or outer) side, 2 acyl side, 3 side chain; on linkers, the order of the positions; unused ones are H or OH. Bridge positions count the residues as written; N and C are the ends. Square brackets hold non-standard residues; d marks the D form. Peptide text beside a SMILES is read from it. I, II: the chains in the order shown. Actinocin(9to1) = Cc1c2oc3c(C)ccc(C(=O)[*:1])c3nc-2c(C(=O)[*:2])c(N)c1=O; NMeV = CN[C@H](C(=O)O)C(C)C; Sar = CNCC(=O)O

Assay: qHTS to identify inhibitors of the type 1 interferon - major histocompatibility complex class I in skeletal muscle: Secondary screen by immunofluorescence; also: nearly all actives have a fitted effect of over 70% in size;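 as to activity change, negative = inhibition: digitonin at 100 µM served as the cytotoxic control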
Conditions: C25cl48 myoblasts, IFN-b induced HLA-ABC immunofluorescence, 24 h, Viability; series mostly up to 49.8 µM; activity change, negative = inhibition: at the top concentration
Text: Assay Submitter (PI): Travis B. Kinder Ph.D. & James Inglese Ph.D. Assay Development and Screening Technology Laboratory (ADST) National Center for Advancing Translational Sciences (NCATS), Rockville, MD National Institute of Health (NIH), Bethesda, Maryland Idiopathic inflammatory myopathies, collectively referred to as myositis, are a group of rare autoimmune diseases characterized by skeletal muscle inflammation, weakness, and usually accompanied by systemic pathologies of the skin, lungs, or vasculature. Current immunosuppressive therapies and glucocorticoids are often not curative and are accompanied by harsh side effects, especially in children with juvenile myositis. We initiated a drug repurposing and development program to identify more targeted, less toxic therapeutics to treat myositis. Although its cause is not known, muscle from a subset of patients have an abundance of the inflammatory type 1 interferon (IFN) and a down-stream product major histocompatibility complex class I (MHC class I), which are both thought to contribute to damage and weakness. We conducted quantitative high throughput screening (qHTS) on 6,576 compounds (4,679 unique) through a series of cell-based assays to identify those that inhibit the IFN-stimulated expression of MHC class I in muscle precursor cells (myoblasts). The compound identification and evaluation strategy utilized a primary screen with reporter-tagged MHC class I in genome-engineered myoblasts, ATP content counter screen for viability, HLA-ABC immunofluorescence secondary screen, and HLA-B RT-qPCR tertiary screen. To verify activity of compounds identified by qHTS in HLA-B HiBit reporter cells, compounds were assayed by high throughput HLA-ABC immunofluorescence. Briefly, 216 compounds identified from primary and counter screening as inhibitory with minimal cytotoxicity were dispensed into black/clear bottom […] using acoustic dispensing in an 11-point, 1:3 titration with a high final concentration of 50 uM. Normal immortalized human myoblasts C25cl48 were added to the plates with 4.0 ng/ml human IFN-beta for 24 hours, fixed, stained by immunofluorescence for HLA-ABC protein, nuclei, and cell body, and analyzed by laser scanning cytometry as described by Auld et al., 2006. References: Auld DS, Johnson RL, Zhang Y, Veith H, Jadhav A, Yasgar A, Simeonov A, Zheng W, Martinez ED, Westwick JK, Austin CP, Inglese J. 2006. Fluorescent protein-based cellular assays analyzed by laser-scanning microplate cytometry in 1536-well plate format. Methods Enzymol 414:566-89. doi:10.1016/S0076-6879(06)14029-X
PROTOCOL TABLE (as described by Inglese et al., 2007) SEQUENCE No. (e.g., 1, 2, 3, etc.); […] (e.g., Cells, Incubation, Reagent, etc.); VALUE; DESCRIPTION 0; Compounds; 25 nl; Follow-up compounds dispensed at 25 nl/well with Labcyte Echo 655 acoustic dispenser in triplicate Aurora ChemLib 1536K black/clear bottom, low base, TC 1536-well plates (00019324). Also dispensed 25 nl/well DMSO control, ruxolitinib IFN-b inhibitor control titration, and digitonin cytotoxic control 1a; Cells; 5 uL; Multidrop Combi (Thermo Scientific) to seed 125 cells/well into eight plates in 5 ul/well of iHSKM growth medium (GM) without dexamethasone into columns 1+2. Add metal lids with gas-exchange holes 1b; Cells; 5 uL; Multidrop Combi (Thermo Scientific) to seed 125 cells/well into eight plates in 5 ul/well of iHSKM GM without dexamethasone + 4 ng/ml IFN-b into columns 3 - 48. […]
% is scaled to controls: 0 for no effect and ±100 for the full control effect; potency is read from the fitted curve at half-maximal effect.

Row | Structure (SMILES) | Potency | activity change, negative = inhibition [%]
1 | C=C1C(=O)O[C@@H]2[C@H]3O[C@]3(C)CC/C=C(\C)CC[C@@H]12 | 11.5 µM (active) | 
2 | CC[C@@]1(O)C(=O)OCc2c1cc1n(c2=O)Cc2c-1nc1ccccc1c2/C=N/OC(C)(C)C |  | -26
3 | O=C(/C=C/C#Cc1cccc(NS(=O)(=O)c2ccccc2)c1)NO |  | -5.42
4 | CC(C)(C)c1cnc(CSc2cnc(NC(=O)C3CCNCC3)s2)o1 |  | 1.09
5 | Cc1sc2c(c1C)C(c1ccc(Cl)cc1)=N[C@@H](CC(=O)Nc1ccc(OCCOCCOCCOCCNc3cccc4c3C(=O)N(C3CCC(=O)NC3=O)C4=O)cc1)c1nnc(C)n1-2 (stereo not given in full) |  | 22.8
6 | CCCCC(=O)OCC(=O)[C@H]1[C@H](C)C[C@H]2[C@@H]3C[C@H](F)C4=CC(=O)C=C[C@]4(C)[C@@]3(F)[C@@H](O)C[C@@]21C |  | 15.7
7 | O=C(/C=C/c1cccc(S(=O)(=O)Nc2ccccc2)c1)NO |  | -0.722
8 | CC(C)[C@H](C(=O)Nc1ccc(C(=O)NO)cc1)c1ccccc1 |  | -1.44
9 | Cc1oncc1C(=O)Nc1ccc(C(F)(F)F)cc1 |  | -2.37
10 | Cc1c2oc3c(C)ccc(C(=O)N[C@@H]4C(=O)N[C@H](C(C)C)C(=O)N5CCC[C@H]5C(=O)N(C)CC(=O)N(C)[C@@H](C(C)C)C(=O)O[C@@H]4C)c3nc-2c(C(=O)N[C@@H]2C(=O)N[C@H](C(C)C)C(=O)N3CCC[C@H]3C(=O)N(C)CC(=O)N(C)[C@@H](C(C)C)C(=O)O[C@@H]2C)c(N)c1=O (I: T[dV]P[Sar][NMeV] / II: T[dV]P[Sar][NMeV]; ester I:1-I:C, II:1-II:C; linker I:N-II:N via Actinocin(9to1)) |  | -2.59
11 | CC(=O)c1cnc2ccc(-c3cc(Cl)c(O)c(Cl)c3)nc2c1NC1CCC(CN(C)C)CC1 (stereo not given) | 14.5 µM (active) | 
12 | Nc1ccccc1NC(=O)c1ccc(CNc2nccc(-c3cccnc3)n2)cc1 |  | -4.92
13 | COC(=O)N[C@@H](C)CNc1nccc(-c2cn(C(C)C)nc2-c2cc(Cl)cc(NS(C)(=O)=O)c2F)n1 |  | 3.67
14 | Cc1ccc([N+](=O)[O-])cc1S(=O)(=O)N(C)/N=C/c1cnc2ccc(Br)cn12 |  | 0.361
15 | COC(=O)C[C@](O)(CCCC(C)(C)O)C(=O)O[C@@H]1C(OC)=C[C@]23CCCN2CCc2cc4c(cc2[C@H]13)OCO4 |  | 25.5
16 | CN1CC[C@H](c2c(O)cc(O)c3c(=O)cc(-c4ccccc4Cl)oc23)[C@H](O)C1 |  | -1.82
17 | COc1ncc(Nc2ncc(C(C)N3CCN(S(C)(=O)=O)CC3)cc2-c2nc(C)nc(N)n2)cc1F (stereo not given) |  | -1.44
18 | CC(C)(C)c1nc2c3cc[nH]c(=O)c3c3cc(F)ccc3c2[nH]1 |  | -15.7
19 | Cc1ccc(C(=O)Nc2ccc(CN3CCN(C)CC3)c(C(F)(F)F)c2)cc1C#Cc1cnc2[nH]ncc2c1 | 12.9 µM (active) | 
20 | CC(C)c1c(-c2ccccc2)nc2c(C#N)c[nH]n2c1=O |  | 7.47

Row | Structure (SMILES) | Potency | activity change, negative = inhibition [%]
21 | Nc1nc(Nc2ccc(S(N)(=O)=O)cc2)nn1C(=O)c1c(F)cccc1F |  | -5.13
22 | OCCCNc1cc(-c2ccnc(Nc3cccc(Cl)c3)n2)ccn1 |  | 3.83
23 | CC[C@H](CC#N)OC(=O)N[C@@H](C)c1cccc(NC(=O)Nc2ccc(-c3cnco3)c(OC)c2)c1 |  | -3.25
24 | C=CC(=O)N1CC/C(=C\c2ccc(F)c([N+](=O)[O-])c2)C(=O)/C(=C/c2ccc(F)c([N+](=O)[O-])c2)C1 | 0.408 µM (active) | 
25 | CCOC(=O)C1=C(C)NC2=C(C(=O)CC(C)(C)C2)C1c1ccc(-c2ccccc2)cc1 (stereo not given) |  | 13
26 | COC(=O)c1nc(Cl)c(Cl)nc1N | 9.13 µM (active) | 
27 | Fc1ccc(CNc2ncnc3ccc(F)cc23)cc1 |  | 8.45
28 | CN(C)c1ccc(C(=O)NCCCCCCC(=O)NO)cc1 |  | 6.5
29 | CCc1c(O)cc(O)c(C(=O)c2ccc(OCCN3CCOCC3)c(OC)c2)c1CC(=O)N(CCOC)CCOC |  | -4.12
30 | CC(=O)OCC(=O)[C@@]12OC(C)(C)O[C@@H]1C[C@H]1[C@@H]3C[C@H](F)C4=CC(=O)C=C[C@]4(C)[C@@]3(F)[C@@H](O)C[C@@]12C |  | -0.722
31 | CNC(=O)c1cc(Oc2ccc(NC(=O)Nc3cc(C(C)(C)C)nn3-c3ccc4ncccc4c3)c(F)c2)ccn1 |  | -10.6
32 | CC(C)(C)c1nc(-c2cccc(NS(=O)(=O)c3c(F)cccc3F)c2F)c(-c2ccnc(N)n2)s1 |  | 9.89
33 | Cc1ncc(-c2ccnc(Nc3ccc(S(C)(=O)=O)cc3)n2)n1C(C)C |  | 0.722
34 | COC1CC(C(=O)c2ccc3c(N)ncc(-c4ccc(-c5cnn(C)c5)cc4)c3n2)C1 (stereo not given) |  | 0.546
35 | O=C(Nc1nc2cccc(-c3ccc(CN4CCS(=O)(=O)CC4)cc3)n2n1)C1CC1 |  | -6.56
36 | CC(C)C[C@H](NC(=O)[C@H](Cc1ccccc1)NC(=O)c1cnccn1)B(O)O |  | -3.61
37 | COc1ccc(CNc2nc(N(CCO)CCO)nc3c2ncn3C(C)C)cc1 |  | -27.7
38 | CC1(COc2ccc3c(c2)ncn3-c2ccc3cccc(N4CCC(N)CC4)c3n2)COC1 | 7.26 µM (active) | 
39 | CC[C@@]1(O)C(=O)OCc2c1cc1n(c2=O)Cc2cc3cc(O)ccc3nc2-1 |  | -2.03
40 | COc1cccc2nc(-c3cccs3)nc(NN3C(=O)C=C(C)C3=O)c12 | 16.2 µM (active) | 
